# From ChEMBL document CHEMBL3988442, “University of Dundee, Small-Polar-MMV Screening Library” (2021)
# Screen size: about 48,000 compounds; about 13,000 (27%) showed an effect of 50% or more. The list shows a part of the results.
# Test system: Wolbachia pipientis
# Assay: Anti-Wolbachia Cell-Based Screen
# Assay type: functional
# Design: scale not given: in the data most compounds retested in dose-response had high values
# Details: 5 µM
row,SMILES,Percent Effect [%]
1,Cc1cc(CNC2(CO)CCOCC2)ccc1Br,-0.9175
2,Cc1cnc(CN(C)C2CCN(CC(=O)Nc3nncs3)C2)o1.O=C(O)C(F)(F)F (stereo not drawn),3.209
3,Cc1[nH]c2ccc(CNC(=O)c3ccc(CN4CCCC4)o3)cc2c1C,16.58
4,CCC(=O)N1CCC2(CC1)C(c1cccnc1)CC(=O)N2CCOC.O=C(O)C(F)(F)F (stereo not drawn),110.5
5,COc1c(C(=O)NCC(C)Sc2ccccc2)c(C)nn1C (stereo not drawn),-11.73
6,O=C1OC2(CCNCC2)CN1CC(=O)N1CCCC1c1nccs1 (stereo not drawn),1.843
7,CC(=O)NC1CCN(C(=O)c2cnc(COc3ccccc3)nc2O)C1 (stereo not drawn),1.868
8,CN1CCCCC12Cc1ccccc1CN(C(=O)C1CCCC1)C2 (stereo not drawn),124.9
9,CCN1c2ccc(-c3cncn3CCCn3ccnc3C)cc2CC1C.Cl (stereo not drawn),77.37
10,CCC[C@H]1CN(S(=O)(=O)c2ccc(Cl)cc2)C[C@@H]1NC(C)=O,12.77
11,CC(C)(O)c1cn(C2CCN(c3ncccc3Cl)CC2)nn1,-4.75
12,O=C(NCCCN1CCOCC1)c1cc(-c2ccc3c(c2)CCO3)n[nH]1,-1.634
13,Cc1cc(C)n(C2CCN(Cc3nc4ccccc4n3C)CC2)n1,188.5
14,COc1ccc(NC(=O)Cn2ccc3c(=O)n(C)ccc32)cc1OC,174.8
15,O=C(O)c1cccc(N2C[C@H](NC(=O)C3CCOCC3)[C@@H](C3CC3)C2)n1,-12.83
16,c1sc(C2CCCC2)nc1CN1CCn2c(nnc2C2CC2)C1,-0.3735
17,COCCn1cc(C(=O)NC2CCS(=O)(=O)C2)c2ccccc2c1=O (stereo not drawn),102
18,CNC(=O)[C@@H]1C[C@H]2CN(Cc3ccc(C)o3)C[C@H]2N1C(C)=O,14.16
19,Cc1cc(NC(=O)CN(c2ccccc2)C(C)C)on1,-6.846
20,CN(C)CCN(C)S(=O)(=O)CC1CCOCC1,3.137
21,Cc1nn(CCO)c(C)c1CNCc1cccnc1N(C)C,113.9
22,CC1(C)CNC(=O)c2nc(CCN3CCCCC3CO)[nH]c2C1 (stereo not drawn),-22.93
23,Cc1cnn(CC2CN(Cc3cccc(OCC(N)=O)c3)CCO2)c1 (stereo not drawn),-6.391

row,SMILES,Percent Effect [%]
1,Cc1ccc2c(n1)N(C)CCN(C(=O)C1CC1)C2.O=C(O)C(F)(F)F,-19.49
2,CC(=O)N1CCN(C(=O)NCCCN(C)S(C)(=O)=O)CC1,-13.58
3,O=C1NCC2(CCCN(CCc3ccccc3)C2)Oc2ccccc21 (stereo not drawn),-15.46
4,Cc1cnn(Cc2cc(F)ccc2F)c1NC(=O)CNC(=O)C1CC1,-28.4
5,O=C(COCc1nc(-c2ccncc2)no1)N1CCCCCC1,-13.27
6,C=C(C)CN1CCC(NC(=O)Nc2cc(C(N)=O)ccc2OC)CC1,-10.13
7,Cc1nc(N2CCCN(C(=O)c3ccsc3)CC2)c2cnn(C)c2n1,93.06
8,Cc1ncc(CN2CCC(n3cc(-c4ccc(F)cc4)nn3)CC2)cn1,6.515
9,CCN(CC)C(=O)CSc1ccc(C(F)(F)F)cn1,0.9721
10,O=C(c1csc(-c2ncccn2)n1)N1CCCC1Cn1cccn1 (stereo not drawn),100.9
11,Cc1ncnc2c1CCN(Cc1ccccn1)CC2.O=C(O)C(F)(F)F.O=C(O)C(F)(F)F,-3.635
12,O=C(NCCN1CCCCC1)C(c1ccccc1)N1CCCC1 (stereo not drawn),103.1
13,O=C(C1CCOCC1)N1C[C@H]2C[C@H](OCc3ccccc3)C[C@H]2C1,85.95
14,Cn1cc(C2CN(C(=O)Cc3coc(-c4ccccc4)n3)CCO2)cn1 (stereo not drawn),-11.89
15,CC(=O)N1CCN([C@@H]2CC[C@@H](NC(=O)c3cc(C)cs3)[C@H]2O)CC1,116.4
16,Cn1nnc(C2(NC(=O)c3ccccc3)CCCC2)n1,-16.42
17,CNC(=O)C1Cn2ccnc2C2(CCN(CCF)CC2)O1 (stereo not drawn),3.54
18,COc1ccc(CNC(=O)NC2CCN(CC3CCCC3)CC2)cn1,15.19
19,CC(=O)c1c(F)cccc1N1CCC(C(N)=O)CC1,16.85
20,COC[C@H]1CCC[C@]12CN(S(=O)(=O)c1cccs1)CCO2,-5.962
21,O=C(NCCCO)Nc1cccc(Cl)c1F,-20.85
22,Cc1cccc(C(=O)NC2CCN(c3cnn(C)c3)C2=O)c1C (stereo not drawn),3.687
23,CCCn1cc(C(=O)N2CCCC2(C)c2nc(C)cc(C)n2)cn1 (stereo not drawn),137.7

row,SMILES,Percent Effect [%]
1,Cc1ccsc1-c1nccn1CCS(=O)(=O)N1CCCC1,-5.417
2,Cc1[nH]c2c(F)cccc2c1CC(=O)NCCCNc1cccnc1,12
3,COc1cccc(N2CCN(C(=O)c3ccc(=O)n(C)c3)CC2)c1,-5.711
4,CC(C)c1nn2c(-c3cnn(C)c3)nnc2s1,112.2
5,CC(C)(C)c1cc(CN2CCOC(CN)C2)n[nH]1 (stereo not drawn),-6.517
6,CSCCC1c2nc[nH]c2CCN1Cc1ccccc1C#N (stereo not drawn),-9.025
7,Cl.O=C(C1CCC1)N1C[C@@H](c2ccsc2)[C@@H]2CN(C3CCCCC3)CC[C@@H]21,144.1
8,CCC(C)NS(=O)(=O)Cc1cccc(NC(=O)c2ccc[nH]2)c1 (stereo not drawn),-2.911
9,CC(=O)c1cccc(S(=O)(=O)N2CCC(c3n[nH]c(C)n3)CC2)c1,-14.04
10,O=C(c1nc2c(s1)CCCN2CC1CC1)N1CCCC1,21.73
11,CNC(=O)CCS(=O)(=O)Cc1nnnn1-c1ccccc1,7.116
12,COc1cccc(S(=O)(=O)N2C[C@@H](N(C)C)[C@H](C(C)C)C2)c1,-6.322
13,NC(=O)CN1CCC(C(=O)N2CCCC(OCc3cccnc3)C2)CC1 (stereo not drawn),-8.18
14,O=C(c1ccnnc1)N1C[C@@H](OCC2CCOCC2)[C@H]2OCCC[C@H]21,-2.354
15,Cn1cc(-c2nnc3sc(C4CC4)nn23)cn1,89.59
16,O=C(CNc1ccc(OC2CCOC2)cc1)NCc1ccco1 (stereo not drawn),104.1
17,CCOC(=O)CNc1nc(COC)nc2c1cnn2C,5.543
18,O=C(c1cccs1)N1CCc2ncnc(C3CCOC3)c2CC1 (stereo not drawn),-39.43
19,Cn1nc(CNC(=O)c2ccc(Cl)cc2)c2c1CCOC2,-28.17
20,CCOCc1nnc(NCc2cccnc2)o1,-1.439
21,CCn1nc(C)cc1C(=O)N1CCOc2ccc(OC)cc21,4.6
22,CC(C)(C)C(N)c1nc(-c2nnc[nH]2)no1 (stereo not drawn),-10.11
